Inconclusive results are not listed. Active and inactive are the calls of the source. Unless noted, calls come from the whole dose curve; as a rule, active = well fitted inhibition curve with a large enough effect; inconclusive = small, poorly fitted or top-dose-only effect; inactive = flat fitted curve, though single readings scatter.

A short description of assay [1]: qHTS drug screen for cell cycle checkpoint inhibitors in PARPi-resistant BRCA-mutant ovarian cancer cell lines. (AID 1963452; calls by dose curve). As to conditions: PEO1/OlaR viability, CellTiter-Glo luminescence, 96 h, stronger effect = lower value. In outline:
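PEO1, PEO4 and PEO1/OlaR ovarian cancer cells, 600 per well, exposed 96 h at 37C to a dilution series. Viability read by CellTiter-Glo luminescence, normalized to DMSO and empty wells; activity summarized as Z-AUC.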
In general terms: qHTS replaces the single test concentration by a dilution series.

The nature of assay [2]: qHTS for identification of novel therapeutic agents for treatment of microphthalmiaassociated transcription factor (MiT) renal cell carcinoma (RCC) (AID 1963991).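 Note: curves scaled with 100% = DMSO viability and 0% = empty wells.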 The note with it: CellTiter-Glo, 48 h, stronger effect = lower value. An outline of the steps: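 UOK109/UOK124/UOK145 (TFE3 fusions, three partners); 500 cells/well; MIPE v4.0, 1912 cpds, 11 conc.; 48 h, 37 C; CellTiter-Glo, 15 min RT; lum. Norm.: DMSO 100%, empty 0%.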

Assay [3] in a line: qHTS profiling for inhibitors of Plasmodium falciparum proliferation (AID 504749).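 For activity, negative = inhibition: 0% = DMSO vehicle and full inhibition = artemisinin control.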 For all read-outs here: nearly all actives have a fitted effect of over 60% in size. Note: potency is the fitted concentration of half-maximal effect. The note with it: P. falciparum in erythrocytes, SYBR Green DNA, 72 h; for activity, negative = inhibition: at 28.7 µM (top of the series). In outline:
(§1)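 Each compound contacts P. falciparum-infected red blood cells for 72 h at 37 C; lysis buffer (Tris, EDTA, saponin, Triton X, SYBR Green I) is added and fluorescence measured next morning; values normalized to controls.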

In another assay the test system is 3D7. The description is as above. As to conditions: P. falciparum in erythrocytes, SYBR Green DNA, 72 h; series mostly up to 28.7 µM. In outline:
as §1

The subject of another assay is 7G8. Described as above. The note with it: P. falciparum in erythrocytes, SYBR Green DNA, 72 h; series mostly up to 28.7 µM. In outline: as §1
A further assay has as its system AA1029. Described as above. As to conditions: P. falciparum in erythrocytes, SYBR Green DNA, 72 h; series mostly up to 28.7 µM. In outline:
as §1

The subject of another assay is AS120. Described as above. The note with it: P. falciparum in erythrocytes, SYBR Green DNA, 72 h; series mostly up to 28.7 µM. In outline: as §1
The test system of the next assay is ATS189. The assay is described as above. As to conditions: P. falciparum in erythrocytes, SYBR Green DNA, 72 h; series mostly up to 28.7 µM. In outline:
as §1

In the next assay the test system is ATS95. The description is as above. As to conditions: P. falciparum in erythrocytes, SYBR Green DNA, 72 h; series mostly up to 28.7 µM. In outline: as §1
In another assay the test system is C2A. Described as above. The note with it: P. falciparum in erythrocytes, SYBR Green DNA, 72 h; series mostly up to 28.7 µM. In outline:
as §1

The test system of a further assay is CP185. Described as above. The note with it: P. falciparum in erythrocytes, SYBR Green DNA, 72 h; series mostly up to 28.7 µM. In outline: as §1
The next assay has as its system CP191. The description is as above. As to conditions: P. falciparum in erythrocytes, SYBR Green DNA, 72 h; series mostly up to 28.7 µM. In outline:
as §1

The next assay has as its system CP192. The description is as above. The note with it: P. falciparum in erythrocytes, SYBR Green DNA, 72 h; series mostly up to 28.7 µM. In outline:
as §1

[4] abbreviates: measured here: PEO1 parental Z-AUC.
Where [5] appears, read: TFE3-RCC UOK109 viability, measured here: UOK109 Z-AUC.
Setting [6] is: TFE3-RCC viability, measured here: UOK124 Z-AUC.
Where [7] appears, read: TFE3-RCC viability, measured here: UOK145 Z-AUC.

As for `O=c1[nH]cnc2[nH]ncc12`, the Z-AUC in [1] was -0.687 (inactive); in [1] (setting [4]), -0.667; in assay [1] (measured here: PEO4 Z-AUC), -0.722. The values for the z-score in assay [2] (setting [5]), in [2] (setting [6]) and in [2] (setting [7]) were 0.431, 0.33 and 0.0964, respectively. Besides, the activity, negative = inhibition was -0.162% (inactive) in assay [3] (parasite line A) and 2.37% (inactive) in assay [3] (parasite line B). Moreover, the Potency result in the assay with 3D7, with 7G8, with AA1029, in the assay with AS120, in the assay with ATS189 and in the assay with ATS95 was “inactive” each time. Also, the Potency entry in the assay with C2A, with CP185, with CP191 and with CP192 was “inactive” throughout.

Take `CC(C)C[C@H](NC(=O)[C@@H](O)[C@H](N)Cc1ccccc1)C(=O)O`: the Z-AUC in assay [1] was 0.8 (inactive); in assay [1] (setting [4]), 0.368; in assay [1] (measured here: PEO4 Z-AUC) it was 0.252. Also, the Potency in assay [3] (parasite line A) was 2.51 µM (active); in assay [3] (parasite line B), 5.62 µM (active); in the assay on 3D7 it was 2.51 µM (active); with 7G8 it was 4.47 µM (active); in the assay with AA1029 it was 5.62 µM (active); with AS120, 6.31 µM (active). For the same molecule, the Potency in the assay on ATS189 was 8.91 µM (active); in the assay with ATS95, 7.94 µM (active); in the assay on C2A, 3.98 µM (active); in the assay with CP185 it was 11.2 µM (active); in the assay with CP191, 5.01 µM (active).

As to `CNC(=O)c1ccc(C)c(-n2c(C)cc(OCc3ccc(F)cc3F)c(Br)c2=O)c1`, the Z-AUC in assay [1] was -0.231 (inactive); in assay [1] (setting [4]), -0.585; in assay [1] (measured here: PEO4 Z-AUC), -0.46. Besides, the z-score in assay [2] (setting [5]) was 0.451; in assay [2] (setting [6]), 1.43; in assay [2] (setting [7]), 0.519.

Consider `O=C1CCc2cc(OCCCCc3nnnn3C3CCCCC3)ccc2N1`, for which the Z-AUC was -1.35 (inactive) in [1], -0.972 in [1] (setting [4]) and -0.778 in [1] (measured here: PEO4 Z-AUC). Moreover, the results for the z-score in assay [2] (setting [5]), in [2] (setting [6]) and in assay [2] (setting [7]) were 0.489, 0.136 and 0.331, respectively. Besides, the Potency result in the assay on 3D7, in the assay with 7G8, in the assay on ATS95, in the assay on CP191 and with CP192 was “inactive” throughout.

Turning to `O=c1ncn2nc(Sc3ccc(F)cc3F)ccc2c1-c1c(Cl)cccc1Cl`, the Z-AUC in assay [1] was -0.105 (inactive); in assay [1] (setting [4]) it was 0.606; in [1] (measured here: PEO4 Z-AUC) it was 0.747. The z-score in [2] (setting [5]) stood at 0.124; in assay [2] (setting [6]), 1.12; in [2] (setting [7]), 1.1.

`Cc1[nH]c(=O)c(C#N)cc1-c1ccncc1`: the values for the Z-AUC in assay [1], in [1] (setting [4]) and in [1] (measured here: PEO4 Z-AUC) were -0.809 (inactive), -0.611 and -0.635, respectively. Also, the activity, negative = inhibition is -21.8% (inactive) in assay [3] (parasite line A) and -1.27% (inactive) in assay [3] (parasite line B). Moreover, the Potency entry in the assay on 3D7, in the assay on 7G8, in the assay on AA1029, in the assay on AS120, in the assay with ATS189 and with ATS95 was “inactive” each time. For the same molecule, the Potency entry in the assay on C2A, with CP185, with CP191 and in the assay on CP192 was “inactive” each time.

For `NCCCC(N)(C(=O)O)C(F)F` (stereo not given), the Z-AUC in assay [1] is 0.209 (inactive); in [1] (setting [4]), 0.253; in assay [1] (measured here: PEO4 Z-AUC), 1.05. Moreover, the activity, negative = inhibition in [3] (parasite line A) is 2.98% (inactive); in assay [3] (parasite line B), 4.55% (inactive). Moreover, the Potency entry in the assay on 3D7, in the assay with 7G8, in the assay with AA1029, in the assay with AS120, in the assay with ATS189 and in the assay on ATS95 was “inactive” in each case. Also, the Potency entry with C2A, with CP185, in the assay on CP191 and in the assay with CP192 was “inactive” each time.

Values taken from PubChem BioAssay (NCATS).
